In all, about 290,000 compounds went through this assay and about 890 (0.31%) were called active. Rule as the data show it: active = inhibition mostly above about 52% (no sharp cut-off); inactive = mostly below about 76%. The list comes from a sample in which actives are over-represented; it also holds similar structures and randomly drawn compounds.
Test: inhibitors of HIV fusion peptide binding, primary screen, biochemical, uHTS, fluorescence dequenching (AID 1986)
Conditions: cell-free peptide binding, 30 min, stronger effect = higher value
[1] = measured here: repeat confirmation average inhibition, at 18.6 µM

Row | Compound | inhibition (at 20 µM) | inhibition [1] [%]
1 | O=C1CN(/N=C/c2ccc([N+](=O)[O-])o2)C(=O)N1 | 146% (inactive) | –
2 | C=CCNC(=S)NNc1nc(N2CCCC2)nc(N2CCCC2)n1 | -0.8% (inactive) | –
3 | Cc1c(C(=O)O)c(=O)n(-c2ccccc2)n1-c1ccccc1 | 1.2% (inactive) | –
4 | Nc1c(C2=NCCO2)nnn1Cc1ccccc1 | -0.3% (inactive) | –
5 | CCCCNC(=O)O/N=C(\N)CS(=O)(=O)C(C)(C)C | -2.3% (inactive) | –
6 | COc1ccc(N(CC(=O)N2CCc3ccccc3C2)S(C)(=O)=O)cc1 | -1.6% (inactive) | –
7 | CCOC(=O)/C(C#N)=C\c1ccc(N2CCN(C/C=C/c3ccccc3)CC2)cc1 | 117% (active) | –
8 | O=C(N=c1ccn(-c2nc3ccccc3nc2NS(=O)(=O)c2ccc(Cl)cc2)cc1)c1ccccc1Cl | 102% (active) | –
9 | COc1ccccc1NC(=O)c1ccc(-c2nn(C)c(=O)c3ccccc23)cc1 | 0.7% (inactive) | –
10 | CN(C)S(=O)(=O)c1cccc(-n2sc3ccccc3c2=O)c1 | -1.2% (inactive) | –
11 | COC(=O)/C=c1/sc2nc3ccccc3n2c1=O | 6.3% (inactive) | –
12 | CCN1C(=O)/C(=C\c2ccc(-c3cccc(C(=O)OC)c3)o2)SC1=Nc1ccc(C(=O)O)cc1 | 51.6% (inactive) | 8.6
13 | COc1cc(C2CC(=O)N(CC(=O)NCC3CCCO3)c3ccccc3S2)cc(OC)c1OC (centres undefined) | 0.6% (inactive) | –
14 | Cc1ccc2nc(/C(C#N)=C\c3ccc(N4CCOCC4)o3)[nH]c2c1 | 28% (inactive) | –
15 | Clc1ccc(Cc2noc(-c3cccs3)n2)cc1 | 1.2% (inactive) | –
16 | FC(F)(F)c1nc2cc3nc4ccccc4[nH]c3cc2n1 | 3.4% (inactive) | –
17 | Cc1nc(SCC(=O)N2c3ccccc3Sc3ccccc32)n[nH]1 | -1.2% (inactive) | –
18 | O=C(O)Cn1c2c(c3ccccc31)CSc1ccc(Cl)cc1-2 | 54.6% (active) | –
19 | CN(C)c1cncc(C(=O)O)c1 | -0.6% (inactive) | –
20 | CCC(C)NC(=O)c1ccccc1NC(=O)COc1ccc(OC)cc1 (centres undefined) | 1% (inactive) | –
21 | COc1ccc2c(c1)CC/C(=C/c1ccco1)C2=O | 44.1% (inactive) | –
22 | Cn1cc(/C=C2\SC(=S)N(NC(=O)c3cccc(Cl)c3)C2=O)c2ccccc21 | 69.3% (active) | –
23 | CC(C)(C)OC(=O)N1CCC(c2cc(=O)n3[nH]c(-c4ccc(Cl)cc4)cc3n2)CC1 | -1.3% (inactive) | –
24 | Cc1ccc(C(=O)NCC(c2ccc(F)cc2)N2CCOCC2)cc1 (centres undefined) | -1.6% (inactive) | –
25 | Cc1ccc(C2C3CN(C(C)C)CC=C3C(C#N)=C(N)C2(C#N)C#N)cc1 (centres undefined) | 87.6% (active) | –
26 | COc1ccc(CN2CSC(=S)N(Cc3ccc(OC)cc3)C2)cc1 | -1.4% (inactive) | –

Row | Compound | inhibition (at 20 µM) | inhibition [1] [%]
27 | Cc1csc(NC(=O)/C=C/c2ccc(C)o2)n1 | 8.7% (inactive) | –
28 | COC(=O)Cn1c(C)c(/C=C/c2cc[n+](C)cc2)c2ccccc21 | 46.3% (inactive) | –
29 | CC(C(=O)N1CCc2ccccc21)n1cccc1 (centres undefined) | -2.3% (inactive) | –
30 | CC(=O)c1ccc(NC(=O)CCCN2C(=O)/C(=C/C(C)=C/c3ccccc3)SC2=S)cc1 | 3.3% (inactive) | –
31 | CCN(CC)Cc1c(O)ccc2c(-c3ccccc3)cc(=O)oc12 | -2.2% (inactive) | –
32 | CCc1nnc(NC(=O)c2ccc(OCc3c(C)noc3C)c(OC)c2)s1 | 0.8% (inactive) | –
33 | Cc1ccc2nc(/C(C#N)=C/c3ccc(-c4ccccc4C(=O)O)o3)[nH]c2c1 | 94.3% (active) | 63.8
34 | COc1cc2ccccc2cc1C(=O)NC(=S)Nc1cc(C(=O)O)ccc1C | 51.6% (inactive) | -1.6
35 | Cc1cc2c(n1-c1ccc(C(=O)O)cc1)CCCCC2 | 57.7% (active) | –
36 | CC(C)(C)C(=O)Nc1ccc(C(=O)Nc2cccc(Oc3ccc(C(=O)O)c(C(=O)O)c3)c2)cc1 | 37.8% (inactive) | –
37 | Cc1cc(N2CCCC2)ccc1/C=C1/C(=O)N(C)C(=S)N1C | 9.5% (inactive) | –
38 | O=C(O)CCN1C(=O)/C(=C\c2ccc(-c3nc4ccccc4s3)o2)SC1=S | 73.9% (active) | –
39 | CCOC(=O)c1nnn(-c2nonc2N)c1CN1CCCC1 | -0.2% (inactive) | –
40 | COc1cc(/C=C(\C#N)C(=O)c2c(C)[nH]c3ccccc23)cc(OC)c1OC | -1.7% (inactive) | –
41 | CC(=O)N(C(C)=O)N1C(=O)c2cccc3c(N4CCOCC4)ccc(c23)C1=O | 100% (active) | –
42 | O=C1NN(c2ccccc2)C(=O)/C1=C/c1ccc(-c2ccc(Cl)c(C(=O)O)c2)o1 | 34.7% (inactive) | –
43 | COCCCN(C(=S)NC(=O)C(C)(C)C)c1c(N)n(Cc2ccccc2)c(=O)[nH]c1=O | -2.2% (inactive) | –
44 | N/C(=N\OC(=O)COc1ccc(Cl)cc1Cl)c1cccnc1 | 1.4% (inactive) | –
45 | Cc1c(N2C(=O)/C(=C\c3ccc(N(C)C)cc3)N(C)C2=S)c(=O)n(-c2ccccc2)n1C | 52.4% (active) | 74.6
46 | O=[N+]([O-])c1ccc2c(c1)oc1ccccc12 | -0.8% (inactive) | –
47 | COc1ccc(-n2c(O)c(/C=N/n3cnnc3)c3ccccc3c2=O)cc1 | -1% (inactive) | –
48 | O=C1/C(=C\c2ccc(Br)cc2)SC(=S)N1NS(=O)(=O)c1ccccc1 | 67.6% (inactive) | 0.2
49 | Cc1ccc(CN2CCC(n3nccc3NC(=O)C3CCOC3)CC2)cc1C (centres undefined) | -0.8% (inactive) | –
50 | O=C(NN=C1CCN(Cc2ccccc2)CC1)c1cc(Br)ccc1O | 7.6% (inactive) | –
51 | O=C(O)Cc1cc(I)c(Oc2ccc(O)c(I)c2)c(I)c1 | 68.9% (inactive) | 33.9
52 | COc1cc(OC)c(OC)cc1CNCCNC(=O)c1ccco1 | 1.1% (inactive) | –

Row | Compound | inhibition (at 20 µM) | inhibition [1] [%]
53 | O=C(Nc1ccccc1C(=O)O)/C(=C/c1ccc([N+](=O)[O-])cc1)NC(=O)c1ccc(Br)o1 | 20.5% (inactive) | –
54 | CCN1CCc2c(sc(NC(=O)C3COc4ccccc4O3)c2C(N)=O)C1 (centres undefined) | -0.3% (inactive) | –
55 | CN1CC2([N+](=O)[O-])CC=C(OCCO)C([N+](=O)[O-])(C1)C2 (centres undefined) | 0.4% (inactive) | –
56 | CC(C(=O)Nc1ccc(O)cc1C(=O)O)N1C(=O)/C(=C\c2cccs2)SC1=S (centres undefined) | 50.1% (inactive) | 46.3
57 | NC(=O)c1ccccc1NCC(=O)c1ccc(Cl)cc1 | 1.4% (inactive) | –
58 | COc1ccc(C2C(C(=O)N3CCN(c4ccccn4)CC3)CCC(=O)N2c2ccc(OC)cc2)cc1 (centres undefined) | -2.1% (inactive) | –
59 | Cc1sc2nc(C3CC3)nc(N3CCN(S(=O)(=O)c4ccc(F)cc4)CC3)c2c1C | -0.3% (inactive) | –
60 | C=CCN1C(=O)/C(=C/c2ccc(N(C)C)cc2)S/C1=N\c1nnc(CC)s1 | 61.5% (active) | –
61 | COc1ccc(Nc2nc3ccccc3nc2NS(=O)(=O)c2cccs2)c(OC)c1 | 51.5% (active) | 64.5
62 | O=C(O)c1ccccc1-c1ccc(/C=c2\sc3nc4cc(Br)cnc4n3c2=O)o1 | 56.9% (inactive) | 28.9
63 | COc1ccc(/C=C2\C(=O)NCC(=O)N2C)cc1 | -3.1% (inactive) | –
64 | O=C1c2cccc3c(N4CCCCC4)ccc(c23)C(=O)N1c1ccccc1O | 100% (active) | –
65 | CC(=O)Nc1cccc(CNCc2cccc(NC(C)=O)c2)c1 | -0.7% (inactive) | –
66 | N/C(CC(=O)NC1CCCCC1)=N\OCC(=O)Nc1ccc(Cl)c(Cl)c1 | 1.7% (inactive) | –
67 | Cn1cccc1/C=C1\SC(=S)N(NC(=O)c2ccccc2O)C1=O | 66.2% (inactive) | 25.2
68 | COC(=O)Nc1sc2c(c1C(N)=O)CCC(C)C2 (centres undefined) | 0.2% (inactive) | –
69 | N#C/C(=C\c1ccc(N2CCOCC2)o1)C(=O)Nc1ccc(O)cc1 | 148% (inactive) | –
70 | Cc1ccc(-c2ccc(/C=N\NC(=O)c3cc4c(ccc5ccccc54)o3)o2)cc1[N+](=O)[O-] | -1.4% (inactive) | –
71 | CCSc1nnc(-c2cccs2)o1 | 1.8% (inactive) | –
72 | COc1cc2ccccc2nn1 | -0.9% (inactive) | –
73 | CCOc1ccc(/C=C2/C(=O)N(c3ccc(OC)cc3)C(=S)N2CC(=O)OC)cc1OCC | 2.5% (inactive) | –
74 | CC1=CSC2=NC(=O)/C(=C\c3cccn3-c3ccccc3)C(=N)N12 | 8.7% (inactive) | –
75 | COc1ccc(-c2cc(CCCC(=O)N3CCN(c4ccc(OC)cc4)CC3)no2)cc1 | -1.3% (inactive) | –
76 | CCN(CC)S(=O)(=O)c1ccc(NC(=S)NC(=O)C2CCC2)cc1 | 0.1% (inactive) | –
77 | Cc1ccc(CNC(=O)C2CCN(C(=O)c3cccc(Cl)c3)CC2)cc1 | 1.1% (inactive) | –
78 | Cc1ccc(S(=O)(=O)Nc2ccccc2C(=O)Nc2nc(-c3ccc(F)cc3)cs2)cc1 | 65.5% (active) | –

Row | Compound | inhibition (at 20 µM) | inhibition [1] [%]
79 | O=C1NC(=Nc2ccccc2Cl)S/C1=C\c1ccc(C(=O)O)cc1 | 26.9% (inactive) | –
80 | CCCCCCc1cc2cc(-c3nnc(-c4cc(OC)c(OC)c(OC)c4)o3)c(=O)oc2cc1O | 73.7% (active) | 61.9
81 | Cc1ccc(C(=O)O)cc1-c1ccc(/C=C2\SC(=O)N(CC(=O)Nc3ccccc3)C2=O)o1 | 59.6% (active) | –
82 | Nc1ccc(Cc2ccc(N)c(O)c2)cc1O | 52.4% (active) | –
83 | CC12C=CC(=O)C=C1CCC1C3CCC(O)(C(=O)CO)C3(C)CC3OC312 (centres undefined) | -0.7% (inactive) | –
84 | COc1ccc(/C=C2\N=C(c3ccc(C)cc3)OC2=O)cc1 | 1.1% (inactive) | –
85 | CCCN1C(=O)/C(=C/c2c(N3CCNC(=O)C3CC(=O)OC)nc3c(C)cccn3c2=O)SC1=S (centres undefined) | 148% (inactive) | –
86 | Cc1ccc(C(=O)N2CCCC(Nc3cccc(F)c3)C2)cc1N1CCNC1=O (centres undefined) | 0% (inactive) | –
87 | COc1cccc(C=N[C@@H](CO)[C@@H](O)c2ccc([N+](=O)[O-])cc2)c1O | -1% (inactive) | –
88 | Cc1ccccc1C(=O)Nc1ccc2c(C#N)c3nc4ccccc4nc3n2c1 | 92.7% (active) | –
89 | C#CCn1c(-c2cccs2)nc2ccccc21 | 0% (inactive) | –
90 | C/C(=N\NC(=O)c1c[nH]c2ccccc12)c1ccc(C)o1 | 0.2% (inactive) | –
91 | Cc1c(Cc2ccccc2)sc(NC(=O)/C=C/c2cccc3ccccc23)c1C(N)=O | 3.6% (inactive) | –
92 | Fc1ccc(CSc2ccc(-c3ccc4c(c3)OCO4)nn2)cc1 | -3.7% (inactive) | –
93 | COc1cc2c(cc1NC(=S)NC(=O)/C=C/c1ccco1)oc1ccccc12 | 67.5% (active) | –
94 | Cc1ccc(S(=O)(=O)N2CCC(=O)N(CCOC(=O)Nc3cc(C)cc(C)c3)CC2)cc1 | -2% (inactive) | –
95 | O=S1(=O)C=CC(c2ccccc2)C1 (centres undefined) | 0.2% (inactive) | –
96 | O=C(Cn1cnc2c(nnn2-c2ccccc2)c1=O)NCCc1ccccc1 | 1.1% (inactive) | –
97 | N#C/C(=C\c1ccc(-c2ccc(F)cc2)o1)C(=O)Nc1nc(-c2cccs2)cs1 | 14.4% (inactive) | –
98 | Cc1c(Br)c(O)c(Br)c(O)c1/C=N/n1c(-c2ccccc2)n[nH]c1=S | 62.9% (inactive) | 47.6
99 | COc1cccc(/C=C2\Oc3cc(OCC(=O)N4Cc5ccccc5C[C@H]4C(=O)O)ccc3C2=O)c1 | 64.4% (inactive) | 40.9
100 | Cc1cc2nc(/C(C#N)=C\c3ccc(-c4ccccc4C(=O)O)o3)[nH]c2cc1C | 135% (inactive) | –
101 | CC(C)CN1CCC(=O)N(CCN=[N+]=[N-])CC1 | -1.2% (inactive) | –

From PubChem BioAssay AID1986 (Sanford-Burnham Center for Chemical Genomics, 2009)
